From PubChem BioAssay AID720517 (National Center for Advancing Translational Sciences (NCATS), 2013)
Results filed as inconclusive are left out. A call without a number means that no potency is given here. Calls of active or inactive are those of the source. The call rests on the fitted dose curve; in most records, active means well fitted activation curve with a large enough effect; inconclusive means small, poorly fitted or top-dose-only effect; inactive means flat fitted curve, though single readings scatter.

assay: qHTS for Inhibitors of Cell Surface uPA Generation: FP59 Counterscreen for Cherry-picked Compounds; settings: FP59 anthrax toxin cytotoxicity counterscreen, cells; series mostly up to 115 µM

Structure (SMILES) | Potency
COc1ccc(S(=O)(=O)N2CCN(Cc3ccccc3)CC2)c(C)c1 | inactive
CCCCCOC(=O)C1=C(C)NC(=O)NC1c1ccccc1 (stereo not drawn) | inactive
CN(CCC#N)C(=S)Nc1ccc(Oc2ccccc2)cc1 | inactive
Fc1cccc(Cl)c1CSc1ccc(-c2cccnc2)nn1 | inactive
CCC1=NN(C(=O)C(=O)Nc2ccc(OC)cc2)C(O)(C(F)(F)F)C1 (stereo not drawn) | inactive
CCOc1ccc(NC(=S)N2CCC(c3ccc(C)cc3)C2)cc1 (stereo not drawn) | inactive
COc1ccc(N2CCN(C(=O)COc3ccc4c(C)c(C)c(=O)oc4c3C)CC2)cc1 | inactive
Cc1cnc(CNC(=O)C2CCC(=O)N(CCc3cccc(F)c3)C2)[nH]1 (stereo not drawn) | inactive
CCC(C)NC(=O)c1ccc2nc(-c3ccc(OC)c(OC)c3)c(-c3ccc(OC)c(OC)c3)nc2c1 (stereo not drawn) | inactive
CC(=O)Nc1sc(C)c(C)c1C(=O)OCC(=O)NC(C)c1ccccc1 (stereo not drawn) | inactive
Cc1ccc(OCc2cc(C(=O)N(C)Cc3cc(C4CC4)n[nH]3)no2)cc1C | inactive
COc1ccc(/C(N)=N/OC(=O)Cc2ccccc2OC)cc1 | inactive
O=C(c1ccco1)N1CCN(c2ncccn2)CC1 | inactive
CCOC(=O)C1=CC[C@@H](c2cc3ccc(OC)cc3n2C)N(S(=O)(=O)c2ccc(C)cc2)[C@H]1C(=O)OCC | inactive
COc1cccc(NC(=O)c2nnn(CC(=O)Nc3cc(C)cc(C)c3)c2N)c1 | inactive
CCC(C)Nc1cc(C)nc2ncnn12 (stereo not drawn) | inactive
CCN(C(=O)c1c(C)noc1C)c1c(N)n(Cc2ccccc2)c(=O)[nH]c1=O | inactive
C#CCOCCOCCOCCNc1nc(N2CCOCC2)nc(N2CCN(C(=O)[C@H](CCC(=O)O)n3cc([C@@H](N)CCCCN)nn3)CC2)n1 | inactive
